Experimental data published in the supplement of paper PMC7556523.
A number with no mark means an inactive call.

How the values were obtained:
[1] = tested on: Sporothrix brasiliensis CBS 133006; test: growth inhibition relative to untreated control; higher = more growth inhibition (more antifungal activity), active = 80 or more; extreme values may be limits of the assay; conditions: 1 µM; 48 h
Method in brief: (§1)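 Yeast-form cells of the reference isolates (grown 7 days in brain heart infusion broth with 2% glucose at 36°C) were exposed at 1 x 10^5 CFU/ml to library compounds at a final 1 μM for 48 h at 35°C in 5% CO2. Growth was checked by visual inspection under an inverted light microscope and quantified by spectrophotometric readings. The value is percent growth inhibition relative to untreated control. Runs were in quadruplicate.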

[2] = tested on: Sporothrix schenckii ATCC 32286; test: as above; conditions: 1 µM; 48 h
Method in brief: as §1

Work on `O=C(Nc1nc(-c2ccccn2)cs1)c1cncn1-c1ccccc1` yielded a growth inhibition [1] of 17.5% and a growth inhibition [2] of 15.2%.

`CC1=Nc2ccc(Cl)cc2C(O)(c2ccc(C)cc2)N1CCN1CCCCC1` (stereo unspecified) gave a growth inhibition [1] of 12.2% and a growth inhibition [2] of 1.25%.

Work on `NC(=O)c1cc(-c2ccsc2)ccc1OCCOc1ccccc1` yielded a growth inhibition [1] of 7.25% and a growth inhibition [2] of 12.2%.

In the case of `CC(C)(C)[C@H]1CC[C@H](CC2=C(O)C(=O)c3ccccc3C2=O)CC1`, the growth inhibition [1] is reported as 88% (active) and the growth inhibition [2] is reported as 14%.

Molecule `Nc1nccc2ccc(Oc3ccncc3)cc12` has a growth inhibition [1] of 9.25% and a growth inhibition [2] of 14.2%.

Work on `CS(=O)(=O)N1CCC(CCn2nc(Cc3cccc4ccccc34)c3c(N)ncnc32)CC1` yielded a growth inhibition [1] of 5.5% and a growth inhibition [2] of 14%.

In the case of `COc1ccc(-c2cc(NC(=O)c3ccc(F)cc3Cl)ccc2OC)cc1`, the growth inhibition [1] is reported as 0% and the growth inhibition [2] is reported as 6.75%.

Molecule `CC(C)=CCC/C(C)=C/CNCCNC1C2CC3CC(C2)CC1C3` (stereo unspecified) has a growth inhibition [1] of 44.2% and a growth inhibition [2] of 22.2%.

Work on `CCC(NC(=O)c1ccccc1NC(=O)c1ccc(C)cc1)C(=O)OC` (stereo unspecified) yielded a growth inhibition [1] of 10% and a growth inhibition [2] of 5.75%.

Work on `O=C(Nc1ccccc1)c1ccc(-c2cc3ccncc3cc2OC2CCNCC2)s1` yielded a growth inhibition [1] of 8.75% and a growth inhibition [2] of 11%.

Work on `Nc1nc(N)c2c3c(sc2n1)CN(Cc1ccccc1)CC3` yielded a growth inhibition [1] of 21.5% and a growth inhibition [2] of 11%.

`Nc1ccc(C(=O)Nc2ccc(-c3nc4ccccc4o3)cc2)cc1` gave a growth inhibition [1] of 5.5% and a growth inhibition [2] of 0%.

`CCOc1ccc2cc(-c3nn(C(C)(C)C)c(N)c3C(N)=O)cnc2c1` gave a growth inhibition [1] of 0% and a growth inhibition [2] of 2.5%.

In the case of `C[C@@H]1[C@H](O)[C@@H](C)/C=C/C=C/C=C/C=C/C=C/C=C/C=C/[C@H](O[C@@H]2O[C@H](C)[C@@H](O)[C@H](N)[C@@H]2O)C[C@@H]2O[C@](O)(C[C@@H](O)C[C@@H](O)[C@H](O)CC[C@@H](O)C[C@@H](O)CC(=O)O[C@H]1C)C[C@H](O)[C@H]2C(=O)O`, the growth inhibition [1] is reported as 24% and the growth inhibition [2] is reported as 16%.

`c1ccc(Oc2ccc(-c3cc(C4CCOCC4)[nH]n3)cc2)cc1` showed a growth inhibition [1] of 3% and a growth inhibition [2] of 2.75%.

For `CC1(C)Cc2c(c(N3CCOCC3)nc3snc(Br)c23)CO1`, the growth inhibition [1] was 4.5% and the growth inhibition [2] was 6.5%.

Molecule `COC(=O)C1=C(C)NC(C)=C(C(=O)OC(C)C)C1c1cccc2nonc12` (stereo unspecified) has a growth inhibition [1] of 10.8% and a growth inhibition [2] of 11%.

For `COc1cccc(CC(=O)N2CCC(n3c(C)nc4ccc(F)cc43)CC2)c1`, the growth inhibition [1] was 7.5% and the growth inhibition [2] was 6.25%.

For `COc1ccc(OC)c(NCc2ccc3nc(N)nc(N)c3c2Cl)c1`, the growth inhibition [1] was 93.8% (active) and the growth inhibition [2] was 89.2% (active).

`NCCN(C(=O)c1ccc(Cl)cc1Cl)c1ccc(OCc2ccc(Cl)cc2)cc1` showed a growth inhibition [1] of 9.75% and a growth inhibition [2] of 7%.

`CCN(CC)C(=O)N1CCN(C)CC1` was tested, and the growth inhibition [1] was 4% and the growth inhibition [2] was 1%.

For `Cc1cc(OCC(=O)Nc2ccc(C(C)C)cc2)n(C)c(=O)c1C#N`, the growth inhibition [1] was 3.5% and the growth inhibition [2] was 8%.

`COc1ccc(-c2cnc3ccc(NCc4ccc(S(N)(=O)=O)cc4)nn23)cn1` was tested, and the growth inhibition [1] was 26.8% and the growth inhibition [2] was 18.2%.

Molecule `C[C@]1(O)C[C@@H](c2nc(-c3ccc4ccc(-c5ccccc5)nc4c3)c3c(N)nccn32)C1` has a growth inhibition [1] of 6% and a growth inhibition [2] of 23%.

Work on `COc1ccc(-c2cncc3ccc(C(=O)NCCCn4ccnc4)nc23)cc1` yielded a growth inhibition [1] of 16% and a growth inhibition [2] of 16.5%.

With `Cc1ccc(S(=O)(=O)N2CCN(C(=O)c3cc(-c4ccccc4)n[nH]3)CC2)cc1` the growth inhibition [1] was 1.5% and the growth inhibition [2] was 2%.

Work on `CC(C)(C)c1cc(C(=O)N2CCN(c3nccnc3C#N)CC2)n(Cc2ccccc2)n1` yielded a growth inhibition [1] of 25.8% and a growth inhibition [2] of 15.8%.

Work on `CCCCc1ccc(C(=O)Nc2nccc3ccccc23)nc1` yielded a growth inhibition [1] of 23.5% and a growth inhibition [2] of 1%.

With `CC(=O)Oc1ccccc1C(=O)Nc1ncc([N+](=O)[O-])s1` the growth inhibition [1] was 3.5% and the growth inhibition [2] was 14%.

Molecule `O=C(CCC1CCCCC1)Nc1cccc(-c2nnc(-c3ccco3)o2)c1` has a growth inhibition [1] of 2.5% and a growth inhibition [2] of 2.5%.

In the case of `COc1cc(NC(=O)Cc2nn(C)c(=O)c3ccccc23)ccc1Cl`, the growth inhibition [1] is reported as 4.5% and the growth inhibition [2] is reported as 0%.

`N#Cc1nc(-c2ccccc2F)oc1NCCc1ccccc1` gave a growth inhibition [1] of 3.75% and a growth inhibition [2] of 0%.

Molecule `Nc1nccc2ccc(-c3ccc4nccn4c3)cc12` has a growth inhibition [1] of 5.5% and a growth inhibition [2] of 13.5%.

`COc1ccc(S(=O)(=O)Nc2ccc(CN3CCN(C(=O)c4cccc(C#N)c4)CC3)cc2)cc1` was tested, and the growth inhibition [1] was 4.25% and the growth inhibition [2] was 7.75%.

Work on `c1cncc(NCc2ccc(-c3cc4ccncc4cc3OC3CCNCC3)s2)c1` yielded a growth inhibition [1] of 20.8% and a growth inhibition [2] of 3%.

`O=C(Nc1cccnc1)c1c(O)c2cccc3c2n(c1=O)CC3` gave a growth inhibition [1] of 19.5% and a growth inhibition [2] of 11.2%.

For `CC(C(=O)Nc1ccc2oc(-c3ccncc3)nc2c1)c1ccccc1` (stereo unspecified), the growth inhibition [1] was 15.2% and the growth inhibition [2] was 0.5%.

For `Cc1[nH]c2ccccc2c1C(c1cccs1)N1CCN(C)CC1` (stereo unspecified), the growth inhibition [1] was 4.75% and the growth inhibition [2] was 15.2%.

In the case of `Cc1ccc(S(=O)(=O)Nc2ccc(CN3CCN(C(=O)c4cccc(C#N)c4)CC3)cc2)cc1`, the growth inhibition [1] is reported as 2% and the growth inhibition [2] is reported as 0.5%.

Molecule `O=C1Nc2ccc(Br)cc2C12NCCc1c2[nH]c2ccccc12` (stereo unspecified) has a growth inhibition [1] of 18.8% and a growth inhibition [2] of 4.75%.

`c1ccc(Oc2ccc(-c3cc(N4CCOCC4)[nH]n3)cc2)cc1` showed a growth inhibition [1] of 4.25% and a growth inhibition [2] of 8%.

With `Cc1cc2ccccc2n1CC(=O)N1CC(C(=O)N2CCCCC2)Oc2ccccc21` (stereo unspecified) the growth inhibition [1] was 14.8% and the growth inhibition [2] was 10.8%.

For `Cc1ccc2cc(C3NC(=O)c4ccccc4N3)c(Cl)nc2c1` (stereo unspecified), the growth inhibition [1] was 8% and the growth inhibition [2] was 4%.

For `c1ccc(Oc2ccc(-c3cc(N4CCNCC4)[nH]n3)cc2)cc1`, the growth inhibition [1] was 0% and the growth inhibition [2] was 4%.

With `O=C1COCc2ccc(Br)cc2N1Cc1ccc(C(F)(F)F)cc1` the growth inhibition [1] was 0% and the growth inhibition [2] was 2.75%.

For `CCOC(=O)c1c(NC(=O)c2c(F)c(F)c(F)c(F)c2F)sc(C(N)=O)c1C`, the growth inhibition [1] was 13.8% and the growth inhibition [2] was 0%.

`Nc1ncc(Br)cc1-c1nc2cc(Cl)cnc2[nH]1` showed a growth inhibition [1] of 12% and a growth inhibition [2] of 19.2%.

With `CCCn1c(NC(=O)c2ccc3ccccc3n2)nc2ccccc21` the growth inhibition [1] was 3.5% and the growth inhibition [2] was 0%.

`Clc1cccc(C(c2ccc(CN3CCNCC3)cc2)n2ccnc2)c1` (stereo unspecified) showed a growth inhibition [1] of 3% and a growth inhibition [2] of 7%.

For `NCCC(O)C(=O)N[C@@H]1C[C@H](N)[C@@H](OC2O[C@H](CN)[C@@H](O)[C@H](O)[C@H]2O)[C@H](O)C1OC1O[C@H](CO)[C@@H](O)[C@H](N)[C@H]1O` (stereo partly specified), the growth inhibition [1] was 9.25% and the growth inhibition [2] was 1%.

Molecule `CN1CCCN(C(c2ccccc2)c2ccc(Cl)cc2)CC1` (stereo unspecified) has a growth inhibition [1] of 6% and a growth inhibition [2] of 6.5%.

Work on `O=C(NCc1nnc2n1CCCCC2)c1ccc(-c2ccc(F)cc2)o1` yielded a growth inhibition [1] of 11.2% and a growth inhibition [2] of 0%.

`CC(C)C(Oc1cccc2ccccc12)C(=O)O` (stereo unspecified) showed a growth inhibition [1] of 23.2% and a growth inhibition [2] of 4.25%.

For `CC(C)(CN)c1nc(-c2ccc(Cl)c(O)c2)c(-c2ccnc(N)n2)[nH]1`, the growth inhibition [1] was 7% and the growth inhibition [2] was 21.8%.

`Cn1ncc2c(N3CCOCC3)nc(NCCc3c[nH]c4ccccc34)nc21` showed a growth inhibition [1] of 8.25% and a growth inhibition [2] of 0%.

Work on `O=C(c1cc2ccccc2o1)N1CCN(Cc2ccc3c(c2)OCO3)CC1` yielded a growth inhibition [1] of 12.8% and a growth inhibition [2] of 7.25%.

`CCCCS(=O)(=O)Nc1ccc2cnn(C)c2c1` showed a growth inhibition [1] of 4.75% and a growth inhibition [2] of 1.75%.

For `O=C(NC1CCN(c2ccnc3ccccc23)C1)c1cccc(C(F)(F)F)c1` (stereo unspecified), the growth inhibition [1] was 0% and the growth inhibition [2] was 1.5%.

For `Cc1nnc(NCc2cccc(Cl)c2)c2ccccc12`, the growth inhibition [1] was 3% and the growth inhibition [2] was 8.75%.

`COc1cc(NC(C)CCCN)c2ncccc2c1` (stereo unspecified) showed a growth inhibition [1] of 1% and a growth inhibition [2] of 4.25%.

In the case of `COc1ccc(C2=NCCN2)cc1-c1cn(-c2cccc(C3=NCCN3)c2)nn1`, the growth inhibition [1] is reported as 12.8% and the growth inhibition [2] is reported as 3%.

With `O=C(Nc1ccc(C(F)(F)F)c(C(F)(F)F)c1)c1cc(Cl)ccc1O` the growth inhibition [1] was 92.5% (active) and the growth inhibition [2] was 62%.

Molecule `COc1cc(-c2cc(-c3ccc(S(C)(=O)=O)cc3)cnc2N)ccc1O` has a growth inhibition [1] of 17.8% and a growth inhibition [2] of 19.8%.

`CNC(=O)CNc1nc(-c2ccccn2)nc2scc(-c3ccccc3)c12` was tested, and the growth inhibition [1] was 9.5% and the growth inhibition [2] was 3.75%.

`Cc1cc(C(=O)Nc2cnn(Cc3ccc(Cl)cc3Cl)c2)no1` was tested, and the growth inhibition [1] was 5.75% and the growth inhibition [2] was 12%.

For `CNc1cc(C)nc(C2CN(C(=O)c3n[nH]c4ccccc34)CCO2)c1` (stereo unspecified), the growth inhibition [1] was 5.75% and the growth inhibition [2] was 4.5%.

For `O=C(NC1CC1)c1ccc(N2CCC(Cc3ccccc3)CC2)nc1`, the growth inhibition [1] was 6.5% and the growth inhibition [2] was 19.8%.

With `CNC(=O)c1cc(S(=O)(=O)N2CCN(c3ccccn3)CC2)cs1` the growth inhibition [1] was 0% and the growth inhibition [2] was 18.2%.

`CC(C)(C)CN1C(=O)C(c2ccccc2)(c2ccccc2)N=C1N` was tested, and the growth inhibition [1] was 17.8% and the growth inhibition [2] was 4.25%.

Work on `CCOC(=O)c1cc(-c2csc(Nc3c(C)cc(C)cc3C)n2)on1` yielded a growth inhibition [1] of 10.5% and a growth inhibition [2] of 3.75%.

`Nc1ncc(-c2cn[nH]c2)cc1-c1nc2cc(Cl)cnc2[nH]1` gave a growth inhibition [1] of 12% and a growth inhibition [2] of 11%.

`CCn1ncc2c(NC3CCOCC3)c(CNC(=O)c3ccnn3C)c(C)nc21` gave a growth inhibition [1] of 4.25% and a growth inhibition [2] of 0%.

Work on `CCOc1ccccc1C(=O)Nc1cccc(-c2nc3ncccn3c2C)c1` yielded a growth inhibition [1] of 6.75% and a growth inhibition [2] of 12.2%.
